A short description of experiment [1]: Quantitative High-Throughput drug screen in 47 multiple myeloma cell lines against the NCATS MIPE library collection: KMS20_JCRB cell viability assay (AID 1918973). Further: nearly all actives have a fitted effect of over 45% in size. The gist of the method: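 CellTiter-Glo luminescence (ATP) after 48 h compound exposure, 37C/5% CO2; 500 cells/well; MIPE 4.0 approved/investigational drugs pinned in; DMSO = 100%, media only = 0% viability.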

Experiment [2] can be described thus: Quantitative High-Throughput drug screen in 47 multiple myeloma cell lines against the NCATS MIPE library collection: KMS26_JCRB cell viability assay (AID 1918975). Further: nearly all actives have a fitted effect of over 45% in size. An outline of the steps: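 Myeloma cell lines, 500 cells per well, exposed to MIPE 4.0 library compounds for 48 h at 37C, 5% CO2. Viability from ATP by CellTiter-Glo luminescence; normalised to DMSO (100%) and media-only (0%) wells.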

Experiment [3] can be described thus: Quantitative High-Throughput drug screen in 47 multiple myeloma cell lines against the NCATS MIPE library collection: MOLP8_DSMZ cell viability assay (AID 1918977). Further: nearly all actives have a fitted effect of over 45% in size. The gist of the method: (§1)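 500 cells/well; MIPE 4.0 drugs pin-transferred; 48 h, 37C, 5% CO2. CellTiter-Glo, 5 min RT, luminescence. Controls: DMSO 100%, media 0%.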
Experiment [4] can be described thus: Quantitative High-Throughput drug screen in 47 multiple myeloma cell lines against the NCATS MIPE library collection: OCIMY1_PLB cell viability assay (AID 1918979). Further: nearly all actives have a fitted effect of over 35% in size. The gist of the method: as §1
Experiment [5] in a line: Quantitative High-Throughput drug screen in 47 multiple myeloma cell lines against the NCATS MIPE library collection: MM1R_ATCC cell viability assay (AID 1918981). Further: nearly all actives have a fitted effect of over 35% in size. An outline of the steps: as §1
Experiment [6] can be described thus: Quantitative High-Throughput drug screen in 47 multiple myeloma cell lines against the NCATS MIPE library collection: LP1_DSMZ cell viability assay (AID 1918982). Further: nearly all actives have a fitted effect of over 35% in size. The gist of the method: as §1
Experiment [7] in a line: Quantitative High-Throughput drug screen in 47 multiple myeloma cell lines against the NCATS MIPE library collection: KMS28PE_JCRB cell viability assay (AID 1918983). Further: nearly all actives have a fitted effect of over 35% in size. The gist of the method:
as §1

The nature of experiment [8]: Quantitative High-Throughput drug screen in 47 multiple myeloma cell lines against the NCATS MIPE library collection: KMS34_JCRB cell viability assay (AID 1918985). Further: nearly all actives have a fitted effect of over 40% in size. The gist of the method: as §1
A short description of experiment [9]: Quantitative High-Throughput drug screen in 47 multiple myeloma cell lines against the NCATS MIPE library collection: OCIMY5_PLB cell viability assay (AID 1918988). Further: nearly all actives have a fitted effect of over 65% in size. The gist of the method: as §1
Experiment [10] in a line: Quantitative High-Throughput drug screen in 47 multiple myeloma cell lines against the NCATS MIPE library collection: OPM1_PLB cell viability assay (AID 1918989). Further: nearly all actives have a fitted effect of over 40% in size. The gist of the method: as §1
Experiment [11] is described as follows: Quantitative High-Throughput drug screen in 47 multiple myeloma cell lines against the NCATS MIPE library collection: SKMM1_PLB cell viability assay (AID 1919863). Further: nearly all actives have a fitted effect of over 35% in size. The note with it: SKMM1 myeloma viability, CellTiter-Glo ATP, 48 h; viability: active compounds read low. An outline of the steps:
as §1

Experiment [12] can be described thus: Quantitative High-Throughput drug screen in 47 multiple myeloma cell lines against the NCATS MIPE library collection: U266_ATCC cell viability assay (AID 1919864). Further: nearly all actives have a fitted effect of over 35% in size. An outline of the steps: as §1
The nature of experiment [13]: Quantitative High-Throughput drug screen in 47 multiple myeloma cell lines against the NCATS MIPE library collection: XG6_PLB cell viability assay (AID 1919865). Further: nearly all actives have a fitted effect of over 40% in size. The gist of the method: as §1
Experiment [14] can be described thus: Quantitative High-Throughput drug screen in 47 multiple myeloma cell lines against the NCATS MIPE library collection: MMM1_PLB cell viability assay (AID 1918976). Further: nearly all actives have a fitted effect of over 35% in size. The gist of the method: as §1
A short description of experiment [15]: Quantitative High-Throughput drug screen in 47 multiple myeloma cell lines against the NCATS MIPE library collection: NCIH929_DSMZ cell viability assay (AID 1918978). Further: nearly all actives have a fitted effect of over 35% in size. An outline of the steps:
as §1

Experiment [16] can be described thus: Quantitative High-Throughput drug screen in 47 multiple myeloma cell lines against the NCATS MIPE library collection: MM1S_ATCC cell viability assay (AID 1918980). Further: nearly all actives have a fitted effect of over 45% in size. The gist of the method: as §1
A short description of experiment [17]: Quantitative High-Throughput drug screen in 47 multiple myeloma cell lines against the NCATS MIPE library collection: L363_DSMZ cell viability assay (AID 1918984). Further: nearly all actives have a fitted effect of over 40% in size. The note with it: L363 myeloma viability, CellTiter-Glo ATP luminescence, 48 h; viability (% of control): at 45.8 µM (top of the series). The gist of the method:
as §1

Experiment [18] is described as follows: Quantitative High-Throughput drug screen in 47 multiple myeloma cell lines against the NCATS MIPE library collection: OCIMY7_PLB cell viability assay (AID 1918987). Further: nearly all actives have a fitted effect of over 65% in size. To be noted: OCI-MY7 myeloma viability, CellTiter-Glo ATP, 48 h; viability (% of DMSO): at 45.8 µM (top of the series). The gist of the method: as §1
Experiment [19] in a line: Quantitative High-Throughput drug screen in 47 multiple myeloma cell lines against the NCATS MIPE library collection: XG1_PLB cell viability assay (AID 1919866). Further: nearly all actives have a fitted effect of over 35% in size. The gist of the method:
as §1

Results filed as inconclusive are left out. Unmarked numbers belong to inactive results. The source made the active and inactive calls. The call rests on the fitted dose curve; in most records, active means well fitted curve in the direction sought with a large enough effect; inconclusive means small, poorly fitted or top-dose-only effect, or another doubt; inactive means no such curve, though single readings can be large; an effect the other way counts as inactive or inconclusive.
Potency means the concentration at half of the fitted maximal effect.

In the case of `CC1=C(C(=O)Nc2cc3cn[nH]c3cc2F)C(c2ccc(C(F)(F)F)cc2)CC(=O)N1` (stereo not drawn), the Potency result in [1], in experiment [2], in [3], in experiment [4], in [5] and in experiment [6] was “inactive” each time. Further, the Potency result in [7], in experiment [8], in experiment [9], in experiment [10], in experiment [12] and in experiment [13] was “inactive” each time. In [11], the viability was 160%.
For the molecule `C=CCc1cccc(C=NNC(=O)CN2CCN(Cc3ccccc3)CC2)c1O`, the Potency in experiment [1] is 20.9 µM (active); in [14], 16.6 µM (active); in experiment [3], 6.62 µM (active); in [15], 26.4 µM (active); in [4], 8.33 µM (active); in experiment [16] it was 9.35 µM (active). Moreover, the Potency in experiment [5] is 10.5 µM (active); in [7], 20.9 µM (active); in [17] it was 6.62 µM (active); in experiment [8] it was 4.69 µM (active); in experiment [18], 14.8 µM (active); in [9], 7.43 µM (active). Further, the Potency in experiment [10] was 20.9 µM (active); in experiment [12] it was 8.33 µM (active); in experiment [13] it was 9.35 µM (active); in [19], 10.5 µM (active).
`Nc1[nH]nc2nnc(-c3c(-c4ccccc4)nn4ccccc34)cc12`: the Potency was 2.09 µM (active) in experiment [1]; 3.72 µM (active) in experiment [15]; 0.264 µM (active) in experiment [16]; 23.5 µM (active) in experiment [5]; 2.64 µM (active) in experiment [17]; 0.209 µM (active) in experiment [18]. Moreover, the results for the Potency in experiment [9], in experiment [12] and in experiment [13] were 20.9 µM (active), 5.26 µM (active) and 3.72 µM (active), respectively. Also, the Potency entry in [2] and in experiment [6] was “inactive” each time.
On to `O=C(NC[C@H](O)CO)c1ccncc1Nc1ccc(I)cc1F`, for which the Potency is 0.0526 µM (active) in experiment [1]; 8.33 µM (active) in experiment [15]; 0.0935 µM (active) in [4]; 13.2 µM (active) in experiment [5]; 13.2 µM (active) in [17]; 1.18 µM (active) in experiment [8]. Also, the Potency was 0.209 µM (active) in experiment [18]; 18.7 µM (active) in experiment [10]; 8.33 µM (active) in [11]; 20.9 µM (active) in experiment [12]; 7.43 µM (active) in experiment [13]; 14.8 µM (active) in experiment [19]. In experiment [14], the Potency result was “inactive”.
In the case of `CC(=O)OCC(=O)[C@@]12OC(C)(C)O[C@H]1C[C@H]1[C@@H]3C[C@H](F)C4=CC(=O)C=C[C@]4(C)[C@@]3(F)[C@@H](O)C[C@@]12C`, the Potency result in [1], in experiment [2], in [15], in experiment [4], in experiment [5] and in experiment [7] was “inactive” each time. The Potency result in [17], in experiment [8], in experiment [10], in experiment [13] and in experiment [19] was “inactive” in each case. For the same molecule, the Potency in experiment [16] was 0.0372 µM (active); in [6], 0.0264 µM (active).
With `NS(=O)(=O)c1ccc(Nc2nc(OCC3CCCCC3)c3[nH]cnc3n2)cc1`, the Potency in experiment [1] is 20.9 µM (active); in [14] it was 2.09 µM (active); in [15], 4.18 µM (active); in experiment [16], 18.7 µM (active); in [5], 14.8 µM (active); in experiment [18], 13.2 µM (active). Moreover, the Potency in [9] was 23.5 µM (active); in experiment [10] it was 20.9 µM (active); in [12] it was 20.9 µM (active); in experiment [13], 2.96 µM (active); in experiment [19], 2.64 µM (active). The Potency result in [4] was “inactive”.
With `CNC(=O)[C@H](Cc1ccccc1)NC(=O)[C@H](CC(C)C)[C@H](CSc1cccs1)C(=O)NO`, the Potency entry in experiment [1], in [2] and in [10] was “inactive” each time. The Potency in experiment [16] is 26.4 µM (active); in [7], 6.62 µM (active); in experiment [18] it was 14.8 µM (active); in [13] it was 7.43 µM (active); in [19], 9.35 µM (active). Besides, in experiment [11], the viability was 98.7%.
With `COc1ccnc(CS(=O)c2nc3ccc(OC(F)F)cc3[nH]2)c1OC` (stereo not drawn), the Potency result in experiment [1], in experiment [3], in [4], in [5], in experiment [6] and in [7] was “inactive” each time. For the same molecule, the Potency result in experiment [8], in [9] and in experiment [12] was “inactive” in each case. Further, the figures for the Potency in experiment [15] and in experiment [13] were 18.7 µM (active) and 20.9 µM (active), respectively. Further, the viability in experiment [11] was 150%.
With `N#CC(c1ccnc(NCCc2cccnc2)n1)c1nc2ccccc2s1` (stereo not drawn), the Potency was 14.8 µM (active) in [1]; 20.9 µM (active) in experiment [14]; 7.43 µM (active) in experiment [15]; 18.7 µM (active) in experiment [5]; 18.7 µM (active) in experiment [6]; 4.69 µM (active) in [17]. Moreover, the Potency in experiment [8] was 14.8 µM (active); in experiment [18], 2.96 µM (active); in [9], 13.2 µM (active); in experiment [10], 14.8 µM (active); in experiment [13], 5.9 µM (active). The Potency entry in experiment [3] and in [4] was “inactive” throughout.
For the molecule `CN1CCN2c3ncccc3Cc3ccccc3C2C1` (stereo not drawn), the Potency result in experiment [1], in experiment [2], in experiment [15], in experiment [4], in experiment [5] and in experiment [7] was “inactive” each time. Also, the Potency entry in experiment [8], in experiment [10] and in experiment [13] was “inactive” each time.
Regarding `Cc1cc(C(C)Nc2ccccc2)c2nc(N3CCOCC3)cc(=O)n2c1` (stereo not drawn), the Potency is 10.5 µM (active) in experiment [1], 0.332 µM (active) in experiment [16], 2.09 µM (active) in experiment [18] and 1.05 µM (active) in experiment [13]. Also, the Potency entry in experiment [14], in [3], in experiment [4] and in experiment [12] was “inactive” each time.
`CO[C@@H]1C(N(C)C(=O)c2ccccc2)C[C@H]2O[C@]1(C)n1c3ccccc3c3c4c(c5c6ccccc6n2c5c31)C(=O)NC4=O` (stereo partly drawn): the Potency in experiment [1] is 3.72 µM (active); in [2], 1.32 µM (active); in experiment [8], 3.32 µM (active); in experiment [18] it was 0.935 µM (active); in experiment [9], 5.26 µM (active); in experiment [10] it was 4.18 µM (active). Further, the Potency is 11.8 µM (active) in [11] and 13.2 µM (active) in experiment [12].
As for `O=C(c1ccc(F)c(F)c1Nc1ccc(I)cc1F)N1CC(O)([C@H]2CCCCN2)C1`, the Potency in experiment [1] was 0.372 µM (active); in experiment [2], 23.5 µM (active); in experiment [5], 23.5 µM (active); in experiment [7], 18.7 µM (active); in experiment [17], 1.66 µM (active); in [9] it was 18.7 µM (active). Further, the Potency in experiment [10] was 11.8 µM (active); in experiment [11], 16.6 µM (active); in experiment [13] it was 18.7 µM (active); in experiment [19], 16.6 µM (active). Besides, the Potency entry in experiment [18] was “inactive”.

The values are drawn from PubChem BioAssay (NCATS).
